High-throughput results deposited in PubChem BioAssay by several laboratories.
Lmaj promast – Leishmania major promastigote growth inhibition | inhibition, % at 10 µM | AID 1063 | hit rate 9% among 200,000 | Leishmania major promastigotes, resazurin fluorescence viability; in the data active = inhibition above about 50%;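 also: promastigotes grown with compound for 44 hours at 28 °C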
WT yeast gro inh – growth inhibition of WT yeast, mitochondrial fusion screen. mitochondrial fusion phenotypic screen, WT strain. inhibition, % at 10 µM. hit rate 2.1% among 190,000; in the data active = inhibition above about 58%; tested in S. cerevisiae
CHOP inhibitor – CHOP inhibition in unfolded protein response. inhibition, % at 10 µM. CHO-K1 CHOP-promoter luciferase, tunicamycin-induced, 15-18 h. hit rate 3.8% among 220,000;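 active = compounds that reduced the stress-induced luciferase reporter signal by more than about 70% of percent inhibition, limit read from the data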;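 also: 0% = tunicamycin plus vehicle and 100% = wells without tunicamycin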
RAM inhibit – inhibitors of the yeast RAM network; inhibition, % at 50 µM; hit rate 1.8% among 190,000; S. cerevisiae dse1pr::URA3 reporter, 5-FOA growth OD615, 2 d; analog-sensitive cbk1-as2 kinase mutant strain;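 active = inhibition above a set limit, 3 SD over mean compound inhibition, cut at about 8.4% in these data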;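 also: 0% = DMSO-only wells with no growth and 100% = 10 µM 1-NA-PP1 full growth; inhibition rescues growth on 5-FOA so higher OD means more RAM inhibition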
* hit, by the source's call; / = no result given. This is a sample that favours compounds with a hit; in the whole collection about 13% have one here.

SMILES	Lmaj promast	WT yeast gro inh	CHOP inhibitor	RAM inhibit
O=C(N/N=C/c1cc(Br)ccc1O)c1ccncc1	/	/	69	/
Cc1ccc(OC(=O)C2c3ccccc3Oc3ccccc32)cc1C	20	25	36	7
Cc1nc2c(C)cccn2c1/C(O)=C1\C(=O)C(=O)N(CCN(C)C)C1c1ccccc1 (centres undefined)	/	/	13	/
CCOc1cc2c3c(c1)C1(C(=O)N3C(C)(C)CC2C)C(C#N)=C(N)N2C(=C1C#N)Nc1ccccc12 (centres undefined)	66*	19	25	8
CCOC(=O)N1CCC(N2CCN(CCC(C)C)C(CCO)C2)CC1 (centres undefined)	21	3	5	0
COc1ccccc1CN1CCSCC1	63*	-7	1	0
COc1ccccc1-c1nnc(SC(C(=O)c2c[nH]c3ccccc23)c2ccccc2)n1C (centres undefined)	8	2	28	7
CC1CC(NC(=O)N(C)C)N(C)C(=O)N1 (centres undefined)	-3	-10	-15	2
Cc1ccc(N(CCC#N)C(=O)CCl)cc1C	79*	-9	-48	1
CCc1nn(C(C)C(=O)Nc2cccc(C)c2C)c(=O)c2cc3occc3n12 (centres undefined)	0	-7	12	4
COc1ccc(-c2cc(=O)oc(-c3cccc(C)c3)n2)cc1	/	/	11	/
CN(C)C/C(Cl)=C(\Cl)c1ccccc1	1	-3	77*	1
CCOC(=O)C1(Cc2cccc(OC)c2)CCN(Cc2cccc3cnccc23)CC1	91*	33	15	2
COc1ccccc1Nc1nc(N)nc(CN2CCc3ccccc3C2)n1	100*	-3	-4	0
O=C1CC(NNc2ccccc2)C(=O)N1c1ccccc1 (centres undefined)	62*	0	8	2
Cn1nnnc1N=N/C(=N/Nc1ccccc1)c1ccccc1	/	/	70*	/
CCOC(=O)C1CCN(c2ccc([N+](=O)[O-])c(C(C)=O)c2)CC1	10	-5	-10	2
COc1ccc2c(c1OC)C(=O)OC2n1c(O)c(N=NC(C)=O)c2ccccc21 (centres undefined)	/	/	-16	/
Cc1ccc(Cl)cc1N1CCN(S(=O)(=O)c2cccc(S(=O)(=O)N3CCCC3)c2)CC1	61*	11	24	4
Cc1ccc(C)c(OCC(O)CN2CCC(C)CC2)c1C (centres undefined)	100*	17	-8	0
Cc1csc(N/N=C\c2cccnc2)n1	7	5	-17	3
CSCCCNC(=S)N1CCc2ccccc2C1	3	52	33	2
O=C(CSc1nnc(-c2ccncc2)n1Cc1ccco1)OC1CCCCC1	81*	-5	5	1
CN(C)c1ccc(C(CNS(=O)(=O)c2ccc3ccccc3c2)c2c[nH]c3ccccc23)cc1 (centres undefined)	7	-4	76*	3
O=C1CC(c2cccc(Cl)c2)CC(O)=C1C=NC1CCCC1 (centres undefined)	-11	5	13	-1
SMILES	Lmaj promast	WT yeast gro inh	CHOP inhibitor	RAM inhibit
Cc1ccc(NC(=O)CSc2ncc3ccccn23)cc1	-4	-5	-21	4
COc1ccc(CCC(=O)Nc2cc(Cl)ccc2OC)cc1	1	17	26	3
O=C(CN1CCN(C/C=C/c2ccccc2)CC1)NC(=O)NC1CCCCC1	38	-26	31	-1
COc1ccc2nc(C)cc(SCC(=O)N/N=C/c3ccc(O)cc3O)c2c1	98*	0	63	0
O=C(NCCCN1CCCCC1)c1ccc2c(=O)n(CCc3ccccc3)c(=O)[nH]c2c1	57*	5	38	1
O=C(/C=C/c1ccccc1Cl)c1ccc[nH]1	74*	10	-24	1
CCOc1ccccc1N1CCN(S(=O)(=O)c2cccc3nsnc23)CC1	4	-4	43	2
CCC(C)NCCOCCOc1ccc(C)cc1OC (centres undefined)	40	15	38	0
CCCN1C2CCCC1CC(NC(=S)Nc1cc(C)ccc1C)C2 (centres undefined)	90*	-4	10	1
Fc1cnc(Cl)nc1N1CCN(c2ccccc2)CC1	/	/	12	/
O=C(NCCCN1CCOCC1)c1ccc(-c2ccc(Cl)cc2)o1	7	-3	49	1
FCCCOc1ccc(-c2nccc(-c3ccc(Cl)cc3)n2)cc1	-10	22	78*	8.8*
CN1CCN(CCCN(Cc2ccco2)C(=S)Nc2ccc(Cl)cc2)CC1	1	9	12	0
COc1ccccc1OCCCOc1ccc(C)cc1Br	0	53	-26	4
O=C(Nc1ccc(Cl)cn1)C1CCCN1S(=O)(=O)c1ccc(Cl)cc1 (centres undefined)	53*	9	55	2
CCCn1c(SCc2ccc(Cl)cc2)nc2c1c(=O)[nH]c(=O)n2C	20	22	82*	5
CS(=O)(=O)c1ncc(CO)n1Cc1ccccc1	-6	2	1	2
CCCCC(=O)Nc1cccc(C(=O)N/N=C/c2ccc(OC)cc2OC)c1	100*	10	12	1
Cn1cc(CNCc2cnc3ccccn23)c(-c2ccc(Oc3ccccc3)cc2)n1	22	17	11	2
COCCn1c(=O)c2ccccc2c2ccccc2c1=O	-1	13	13	2
CC(=O)NC1C(c2nc3ccccc3s2)=C(c2ccccc2)C(=O)N1c1ccc(C)cc1 (centres undefined)	97*	68*	2	3
COc1ccc(/C=N/NC(=O)c2nc(-c3ccccc3)cc(-c3ccccc3)n2)cc1O	99*	36	7	4
CC(C)n1cc([C@@H]2C[C@H]3CN(Cc4cccc(Cl)c4)C(=O)[C@]34CCCN24)cn1	-3	-5	-5	2
COc1ccc(C2(C(=O)NCc3ccccc3Cl)CCOCC2)cc1OC	-6	3	-8	0
O=C(Nc1nc2nccc(-c3ccccc3)n2n1)C(Cl)(Cl)Cl	53*	-8	31	3
SMILES	Lmaj promast	WT yeast gro inh	CHOP inhibitor	RAM inhibit
Cc1cc(C)n(C(=O)c2c([N+](=O)[O-])cnn2C)n1	-4	-10	18	0
O=C(NCc1ccc2c(c1)OCO2)c1ccc(CSCc2cccc(Cl)c2)o1	43	43	26	8.8*
Cc1cc(N)n(Cc2cccs2)n1	-6	6	-5	1
CCNS(=O)(=O)c1cc(OC)c(Cl)cc1OC	-1	-7	4	0
COC(=O)C1=C(C)Nc2nc3ccccc3n2C1c1ccccc1F (centres undefined)	/	/	-12	/
Cc1ccc(C(=O)N/N=C/c2ccc([N+](=O)[O-])s2)cc1	99*	22	70*	1
COc1ccc(N2CCN(c3cc(C)c4ccc(O)cc4n3)CC2)cc1	1	10	-7	0
CCOC(=O)c1c(C)[nH]c(C2=NNC(=Nc3ccccc3)SC2)c1C	-10	65*	13	1
CN(C)c1ccc(-c2nn3c(C4CCCCC4)nnc3s2)cc1	9	-8	93*	8.6*
CCC(C)c1ccccc1OCCn1ccnc1 (centres undefined)	69*	36	11	1
